This note sets out measurements from PubChem BioAssay.

Active and inactive are the calls of the source.

Experiment [1] is described as follows: binders of probe aFSTL3 on microarray, primary screen, stem cell growth factor project, biochemical, small-molecule microarray, fluorescence 635/667 (AID 1064).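 Further: measures binding of the biotinylated anti-FSTL3 antibody to printed compounds.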 Conditions: higher = more signal.
Experiment [2] can be described thus: binders from COS7 lysate, DM2A8 probe, primary screen, torsin A project, cell lysate, small-molecule microarray, fluorescence 635/667 (AID 1065). Conditions: higher = more signal, COS7 lysate expressing mutant human TOR1A.
The nature of experiment [3]: binders of probe aFGF2 on microarray, primary screen, stem cell growth factor project, biochemical, small-molecule microarray, fluorescence 635/667 (AID 1067).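 Further: measures binding of biotinylated aFGF2 protein to printed compounds on slides; z-score merges feature fluorescence and signal-to-noise across triplicate slides.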 Conditions: higher = more signal.
Experiment [4] can be described thus: binders of probe aFGF10 on microarray, primary screen, stem cell growth factor project, biochemical, small-molecule microarray, fluorescence 635/667 (AID 1071).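 Further: score merges 667 nm spot intensity and signal to noise from triplicate slides.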 Conditions: higher = more signal.
The target in experiment [5] is Neurogenic locus notch homolog protein 2 (Homo sapiens) (UniProt Q04721). Kind of experiment: Notch2 binders on small-molecule microarrays, primary screen, biochemical, small-molecule microarray, 635 nm fluorescence, stem cell growth factors (AID 1073). Conditions: Notch2 binding, higher = more signal.
Chain of Neurogenic locus notch homolog protein 2 (Homo sapiens) (Q04721 whole entry, looked up, canonical isoform): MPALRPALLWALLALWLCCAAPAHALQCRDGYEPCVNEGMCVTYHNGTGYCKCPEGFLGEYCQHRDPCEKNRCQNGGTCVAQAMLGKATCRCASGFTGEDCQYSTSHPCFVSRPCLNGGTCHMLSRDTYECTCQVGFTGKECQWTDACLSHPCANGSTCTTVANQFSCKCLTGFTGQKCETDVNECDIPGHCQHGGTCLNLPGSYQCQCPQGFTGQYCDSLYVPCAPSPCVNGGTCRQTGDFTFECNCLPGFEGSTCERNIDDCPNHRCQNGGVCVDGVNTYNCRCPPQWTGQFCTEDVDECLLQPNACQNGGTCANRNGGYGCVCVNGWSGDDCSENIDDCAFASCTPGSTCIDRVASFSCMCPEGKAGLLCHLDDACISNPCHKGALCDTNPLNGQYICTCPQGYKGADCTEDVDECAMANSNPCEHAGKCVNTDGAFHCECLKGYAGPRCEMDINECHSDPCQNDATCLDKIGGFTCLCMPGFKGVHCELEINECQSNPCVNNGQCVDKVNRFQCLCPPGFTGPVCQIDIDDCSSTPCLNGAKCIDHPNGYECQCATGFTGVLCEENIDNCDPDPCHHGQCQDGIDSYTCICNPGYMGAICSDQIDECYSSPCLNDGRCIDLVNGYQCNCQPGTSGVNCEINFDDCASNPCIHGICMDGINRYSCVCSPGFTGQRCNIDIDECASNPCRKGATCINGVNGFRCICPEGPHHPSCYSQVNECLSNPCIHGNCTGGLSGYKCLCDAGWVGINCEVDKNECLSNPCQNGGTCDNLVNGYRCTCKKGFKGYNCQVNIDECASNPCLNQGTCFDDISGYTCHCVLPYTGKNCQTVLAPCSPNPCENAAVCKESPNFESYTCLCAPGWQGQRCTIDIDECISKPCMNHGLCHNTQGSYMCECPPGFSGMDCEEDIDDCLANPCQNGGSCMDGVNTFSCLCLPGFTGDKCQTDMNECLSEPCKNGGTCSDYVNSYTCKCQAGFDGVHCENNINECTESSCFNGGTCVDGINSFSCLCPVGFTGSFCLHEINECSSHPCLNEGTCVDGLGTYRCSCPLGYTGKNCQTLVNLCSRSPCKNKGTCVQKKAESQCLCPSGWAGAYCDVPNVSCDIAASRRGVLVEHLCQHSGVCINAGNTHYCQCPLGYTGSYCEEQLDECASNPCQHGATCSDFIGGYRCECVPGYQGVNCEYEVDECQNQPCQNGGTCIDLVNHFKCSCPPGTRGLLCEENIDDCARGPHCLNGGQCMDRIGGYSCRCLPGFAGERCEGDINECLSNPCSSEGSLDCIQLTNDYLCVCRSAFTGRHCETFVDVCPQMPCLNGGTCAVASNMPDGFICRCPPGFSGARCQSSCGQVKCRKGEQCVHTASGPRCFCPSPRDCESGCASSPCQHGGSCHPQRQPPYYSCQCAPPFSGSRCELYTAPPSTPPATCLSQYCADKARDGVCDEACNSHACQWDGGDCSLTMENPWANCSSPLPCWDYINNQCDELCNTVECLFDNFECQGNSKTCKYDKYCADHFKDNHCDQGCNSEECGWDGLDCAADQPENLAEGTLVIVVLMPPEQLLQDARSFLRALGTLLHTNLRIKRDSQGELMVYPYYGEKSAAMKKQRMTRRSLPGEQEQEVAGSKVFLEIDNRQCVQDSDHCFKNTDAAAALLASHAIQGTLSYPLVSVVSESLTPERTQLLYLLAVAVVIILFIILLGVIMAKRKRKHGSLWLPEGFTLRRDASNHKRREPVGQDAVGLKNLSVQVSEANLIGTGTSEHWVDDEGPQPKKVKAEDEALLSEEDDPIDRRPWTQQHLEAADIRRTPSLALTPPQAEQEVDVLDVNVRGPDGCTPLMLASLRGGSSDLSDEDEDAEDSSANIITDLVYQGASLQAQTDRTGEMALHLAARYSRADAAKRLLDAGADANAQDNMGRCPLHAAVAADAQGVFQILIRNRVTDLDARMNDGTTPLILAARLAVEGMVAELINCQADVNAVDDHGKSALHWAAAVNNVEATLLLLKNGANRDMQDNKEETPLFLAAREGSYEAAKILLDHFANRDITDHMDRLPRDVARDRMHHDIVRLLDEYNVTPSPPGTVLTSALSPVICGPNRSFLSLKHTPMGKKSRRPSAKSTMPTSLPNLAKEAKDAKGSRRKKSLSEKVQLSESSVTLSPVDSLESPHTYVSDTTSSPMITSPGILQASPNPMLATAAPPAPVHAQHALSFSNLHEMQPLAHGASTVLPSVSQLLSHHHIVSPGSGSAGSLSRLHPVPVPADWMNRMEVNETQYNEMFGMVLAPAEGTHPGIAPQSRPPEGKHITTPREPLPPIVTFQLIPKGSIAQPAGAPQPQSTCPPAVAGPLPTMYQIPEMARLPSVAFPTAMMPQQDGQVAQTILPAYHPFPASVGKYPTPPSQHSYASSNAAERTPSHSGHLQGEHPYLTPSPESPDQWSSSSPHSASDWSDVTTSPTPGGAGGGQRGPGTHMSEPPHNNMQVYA
The target of experiment [6] is Pro-neuregulin-1, membrane-bound isoform (Homo sapiens) (UniProt Q02297). The experiment can be described thus: NRG1 binders on small-molecule microarrays, primary screen, psychiatric disease protein project, biochemical, small-molecule microarray, fluorescence 635/667 (AID 1075).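 Further: score combines 667 nm spot fluorescence with signal to noise.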 Conditions: NRG1 binding, 635 nm fluorescence, higher = more signal.
Chain of Pro-neuregulin-1, membrane-bound isoform (Homo sapiens) (Q02297 whole entry, looked up, the tested form may be a part, canonical isoform): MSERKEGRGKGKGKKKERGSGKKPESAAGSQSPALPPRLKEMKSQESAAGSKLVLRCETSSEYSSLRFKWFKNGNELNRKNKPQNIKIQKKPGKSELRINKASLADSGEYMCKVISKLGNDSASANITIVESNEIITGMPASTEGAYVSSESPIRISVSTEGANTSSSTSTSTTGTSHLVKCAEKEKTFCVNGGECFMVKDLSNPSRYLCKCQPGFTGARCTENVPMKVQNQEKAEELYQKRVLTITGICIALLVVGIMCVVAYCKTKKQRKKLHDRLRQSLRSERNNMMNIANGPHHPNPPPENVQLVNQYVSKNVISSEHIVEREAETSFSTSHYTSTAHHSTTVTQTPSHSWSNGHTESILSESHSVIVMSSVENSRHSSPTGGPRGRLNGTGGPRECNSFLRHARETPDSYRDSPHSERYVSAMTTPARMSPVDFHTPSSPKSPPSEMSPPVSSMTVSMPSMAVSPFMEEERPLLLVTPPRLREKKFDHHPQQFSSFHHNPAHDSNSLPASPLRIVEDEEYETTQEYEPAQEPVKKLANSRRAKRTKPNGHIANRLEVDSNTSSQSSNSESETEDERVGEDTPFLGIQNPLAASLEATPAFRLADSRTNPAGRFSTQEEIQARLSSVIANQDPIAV
The test system of experiment [7] is Neuregulin-1 EGF-like domain. Kind of experiment: binders of neuregulin-1 EGF-like domain, primary screen, biochemical, small-molecule microarray, 635 nm fluorescence (AID 1081).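 Further: binding of the protein to compounds printed on small-molecule microarray slides.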 Conditions: small-molecule microarray binding, higher = more signal.
A short description of experiment [8]: FRG1 promoter luciferase signal modulators, primary screen, FRG1 inhibition for FSHD, cell-based, C2C12 myotubes, firefly/Renilla luciferase, luminescence (AID 1084). Conditions: higher = more signal, called active from +8 up or from −8 down.
Experiment [9] is described as follows: binders of probe aFST on microarray, primary screen, stem cell growth factor project, biochemical, small-molecule microarray, fluorescence 635/667 (AID 1086).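 Further: score merges 667 nm fluorescence with signal-to-noise of each printed compound spot.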 Conditions: higher = more signal.
The nature of experiment [10]: binders of probe aHhip on microarray, primary screen, stem cell growth factor project, biochemical, small-molecule microarray, fluorescence 635/667 (AID 1087).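 Further: score merges spot fluorescence at 667nm with spot signal to noise ratio.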 Conditions: higher = more signal.

Turning to `C=CCC(OC(C)=O)[C@@H]1[C@@H](N(Cc2ccc(-c3cccc(C(F)(F)F)c3)o2)C(=O)Cc2ccc(OC)cc2)c2cc(OCCCO)ccc2N1C(=O)c1ccc(-c2ccccc2)cc1` (stereo not given in full), the composite z-score in experiment [1] is -0.124; in experiment [2] it was 0.004; in [3], -0.0796; in experiment [4], 0.0554; in experiment [5], -0.57; in [6] it was 0.168. The composite z-score in experiment [7] came to 0.0604; in experiment [9], 0.214; in experiment [10], 0.382. In [8], the z-score was -0.461 (inactive).
Turning to `C=CCOC(=O)[C@@H]1[C@H]2C(=O)O[C@H](c3ccccc3)[C@H](c3ccccc3)N2[C@H](c2ccc(OCCOC(=O)[C@@H]3C[C@@H]4C(=O)N[C@@H](CCCC[N+](C)(C)C)C(=O)N4[C@@H]3c3ccc(O)cc3)cc2)[C@@]12C(=O)Nc1ccc(I)cc12`, the composite z-score is -0.106 in experiment [1]; 0.956 in [2]; -0.0005 in experiment [3]; 0.884 in [4]; 0.617 in [5]; 1.2 in experiment [6]. Also, the results for the composite z-score in [7], in [9] and in [10] were 1.38, -0.0446 and -0.16, respectively. The z-score in experiment [8] is 3.51 (inactive).
`[N-]=[N+]=Nc1ccccc1C[C@@]1(C(N)=O)N=C(c2ccc(OCCCO)cc2)O[C@@H]1c1ccccc1N=[N+]=[N-]`: the composite z-score in experiment [1] is 0.613; in experiment [2], 0.338; in [3], -0.0751; in experiment [4], 0.684; in experiment [5] it was 1.45; in experiment [6] it was 0.467. For the same molecule, the composite z-score in experiment [7] came out at 1.26; in experiment [9] it was 0.493; in experiment [10], 0.0722. Also, in [8], the z-score is 0.0144 (inactive).
As for `CC#CCO[Si](C#Cc1ccccc1)(C(C)C)C(C)C`, the composite z-score in experiment [1] is 0.393; in experiment [2], -0.688; in experiment [3], -0.187; in [4], -0.279; in experiment [5], 1.34; in [6] it was -0.878. Also, the figures for the composite z-score in [7], in experiment [9] and in experiment [10] were -0.665, -0.217 and -0.134, respectively. Further, in experiment [8], the z-score is 0.289 (inactive).
Take `C=CC[C@@H](OC(=O)Nc1ccc(OC)cc1)c1ccc(O)c(F)c1`: the composite z-score in experiment [1] was 0.93; in experiment [2], 0.141; in [3], -0.141; in experiment [4], -0.97; in experiment [5] it was -1.43; in experiment [6], 0.952. Moreover, the composite z-score in [7] is 1.13; in experiment [9] it was -0.535; in experiment [10] it was -0.216. In addition, the z-score in [8] is 6.36 (inactive).
`CCOC(=O)C1=C[C@@H](c2ccccc2)N(S(=O)(=O)c2ccc(C)cc2)[C@H]1c1ccc(OC)cc1`: the composite z-score in [1] is 0.0896; in experiment [2], 0.733; in experiment [3] it was 0.479; in experiment [4], 0.848; in experiment [5] it was 1.61; in [6], 1.02. Besides, the composite z-score in experiment [7] was 1; in experiment [9] it was 1.14; in experiment [10], 0.554. In experiment [8], the z-score was -2.76 (inactive).
In the case of `O=C1OCCC=C[C@H]2OC34C=CCN(Cn5nnc6ccccc65)C(=O)[C@H]3N(CCCO)C(=O)[C@@H]4C12` (stereo not given in full), the composite z-score in experiment [1] was 0.32; in experiment [2], -0.173; in experiment [3] it was -0.116; in experiment [4], -0.169; in experiment [5], -1.3; in [6], -0.763. Further, the composite z-score is 0.437 in experiment [7], -0.601 in experiment [9] and -0.236 in experiment [10]. Further, the z-score in experiment [8] was 0.0397 (inactive).
Take `CC(=O)N1CC2(CC2)CC1c1ccccc1` (stereo not given): the composite z-score was 0.392 in experiment [1]; 1.04 in [2]; -0.14 in [3]; 0.242 in [4]; 0.437 in experiment [5]; 0.163 in experiment [6]. The composite z-score turned out to be 0.413 in experiment [7], 0.661 in [9] and 0.533 in experiment [10]. In experiment [8], the z-score was 2.2 (inactive).
Turning to `COC(=O)[C@@]1(Cc2ccc(OC)cc2)[C@H]2c3cc(C(=O)N4CCCC4)n(CCO)c3C[C@H]2CN1C(=O)c1ccccc1`, the composite z-score was 0.0734 in [1]; -0.562 in experiment [2]; 0.418 in experiment [3]; 1.18 in [4]; 1.55 in [5]; 1.77 in experiment [6]. In addition, the composite z-score is 0.764 in experiment [7], 0.691 in [9] and 0.34 in experiment [10]. Besides, the z-score in [8] is 1.45 (inactive).
With `CCCC[C@@H](O)C1=C(COC)C[C@H]2C(=O)N(C)C(=O)[C@H]2[C@H]1CO`, the composite z-score in experiment [1] is -0.439; in experiment [2], 0.131; in experiment [3], -0.176; in experiment [4], 0.466; in [5], -0.02; in experiment [6], -0.321. The composite z-score is -0.282 in experiment [7], 0.0794 in experiment [9] and -0.16 in experiment [10]. Further, the z-score in experiment [8] was -1.21 (inactive).
As to `CCCCC(CC)C(O)C1C=CC2C(=O)N(c3ccccc3)C(=O)C2N1Nc1ccc(C#N)cc1` (stereo not given), the composite z-score in experiment [1] is 0.883; in [2], 0.468; in experiment [3] it was 0.332; in experiment [4], 1; in experiment [5] it was 1.59; in experiment [6], 0.893. The composite z-score is 1.31 in experiment [7], 1.66 in experiment [9] and -0.183 in [10]. Further, the z-score in [8] was -0.257 (inactive).
Take `COc1cc2c(cc1O)C(C1CC1)N(Cc1cccc(OC(F)(F)F)c1)CC2` (stereo not given): the composite z-score in experiment [1] is -0.119; in [2], 0.257; in experiment [3], -0.101; in experiment [4], 0.248; in [5], -0.725; in experiment [6], 1.39. Moreover, the composite z-score in [7] is 0.857; in experiment [9] it was -0.182; in [10] it was 0.132. Further, the z-score in experiment [8] is 0.329 (inactive).
As to `O=C1N(CCS(=O)(=O)c2ccccc2)c2ccccc2[C@H]2OC(c3ccc(OCCCO)cc3)=N[C@@]12Cc1ccccc1`, the composite z-score in experiment [1] is 0.529; in experiment [2], 0.756; in experiment [3] it was 0.0918; in experiment [4], 0.102; in experiment [5] it was 0.918; in experiment [6], -0.0845. In addition, the composite z-score was 1.29 in experiment [7], 0.772 in experiment [9] and -0.0663 in experiment [10]. The z-score in [8] is -0.375 (inactive).
